# Screening data as filed in PubChem.
# TDP1 cell noCPT = qHTS for Inhibitors of human tyrosyl-DNA phosphodiesterase 1 (TDP1): qHTS in cells in absence of CPT; DT40 Tdp1-/- hTDP1 cells, no CPT, ATP luminescence, 48 h; Potency, µM (highest dose often 46.2 µM), without a hit: at the highest dose activity change, negative = growth inhibition, usual class: inhibitors; actives 15% (n = 420,000); AID 686978, 2013; further: potency means the concentration at half of the fitted maximal effect; nearly all actives have a fitted effect of over 55% in size
#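 Chicken DT40 Tdp1-/- cells complemented with human TDP1, screened without camptothecin (DMSO vehicle only), 400 cells/well. Compounds pin-transferred, cells incubated at 37 °C for at least 48 hr. Growth read as ATP-dependent luminescence (CellTiter-Glo, 30 min at RT).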
# IL-1B inflam inh = qHTS for Inhibitors of Inflammasome Signaling: IL-1-beta AlphaLISA Primary Screen | THP-1 LPS/ATP IL-1B secretion, AlphaLISA, 16 h; hits give low values | activity change, % at 57.5 µM | actives 4.7% (n = 360,000); in the data active means activity change below about -50%; inconclusive means mostly about -30% to -49%
#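 THP-1 cells pretreated 1 hr with compounds (up to 57.5 uM final), then stimulated with LPS (250 ng/mL final) plus ATP (1.25 mM final); secreted IL-1B measured by AlphaLISA after 16 hr, decreased signal indicating inhibition.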
# CtBP-E1A inh = qHTS Assay for Inhibitors of the CtBP/E1A Interaction | activity change, % (no concentration beside the values) | actives 0.49% (n = 340,000) | AlphaScreen GST-E1A/His-CtBP binding, 1536-well; hits give low values | CtBP / adenovirus E1A interaction (AlphaScreen); in the data active means activity change below about -65%; inconclusive means mostly about -30% to -63%
#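 AlphaScreen with 125 nM GST-E1A and 125 nM His-CtBP (5X stocks) in Tris pH 8.0, 300 mM NaCl, BSA, Tween 20, TCEP. Compounds preincubated 2 h at 37 deg C, then glutathione donor/nickel acceptor beads added for 1 h at 37 deg C in dark.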
# TDP1 cell CPT = qHTS for Inhibitors of human tyrosyl-DNA phosphodiesterase 1 (TDP1): qHTS in cells in presence of CPT; chicken DT40 Tdp1-/-;hTDP1 cells + 20 nM CPT, ATP luminescence, 48 h; Potency, µM (doses to about 46.2 µM), for the others: at the highest dose activity change, negative = growth inhibition, usual class: inhibitors; actives 12% (n = 420,000); AID 686979, 2013; further: potency means the concentration at half of the fitted maximal effect; nearly all actives have a fitted effect of over 55% in size
#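 Chicken DT40 Tdp1-/- cells stably complemented with human TDP1 were seeded at 400 cells/well in medium containing 20 nM camptothecin, exposed to pin-transferred compounds, and grown at 37 °C for at least 48 hr. Viability was read as ATP luminescence.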
# Six1-Eya2 blk = qHTS Assay for Inhibitors of the Six1/Eya2 Interaction; Homeobox protein SIX1 (Homo sapiens) + Protein phosphatase EYA2 (Homo sapiens), …; AlphaScreen GST-Six1/His-Eya2 binding, biochemical; hits give low values; activity change, % (test concentration not listed); actives 0.56% (n = 360,000); AID 651725, 2012; in the data active means activity change below about -65%; inconclusive means mostly about -30% to -63%
#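 GST-Six1 + His-Eya2 (5X stock: 250/500 nM); Tris pH 8.0, 300 mM NaCl, 0.05% BSA, 0.02% Tween 20; GSH donor/Ni acceptor beads; 1 h 37 °C dark; AlphaScreen readout.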
# TDP1 block = qHTS Assay for Inhibitors of Tyrosyl-DNA Phosphodiesterase (TDP1); Tyrosyl-DNA phosphodiesterase 1 (Homo sapiens), Q9NUW8; recombinant TDP1, AlphaScreen DNA substrate cleavage; Potency, µM (top dose mostly 130 µM), without a hit: at the highest dose activity change, negative = inhibition, hits mostly inhibitors; actives 0.28% (n = 350,000); further: potency means the concentration at half of the fitted maximal effect; nearly all actives have a fitted effect of over 40% in size
# Target sequence (Q9NUW8 whole entry, looked up): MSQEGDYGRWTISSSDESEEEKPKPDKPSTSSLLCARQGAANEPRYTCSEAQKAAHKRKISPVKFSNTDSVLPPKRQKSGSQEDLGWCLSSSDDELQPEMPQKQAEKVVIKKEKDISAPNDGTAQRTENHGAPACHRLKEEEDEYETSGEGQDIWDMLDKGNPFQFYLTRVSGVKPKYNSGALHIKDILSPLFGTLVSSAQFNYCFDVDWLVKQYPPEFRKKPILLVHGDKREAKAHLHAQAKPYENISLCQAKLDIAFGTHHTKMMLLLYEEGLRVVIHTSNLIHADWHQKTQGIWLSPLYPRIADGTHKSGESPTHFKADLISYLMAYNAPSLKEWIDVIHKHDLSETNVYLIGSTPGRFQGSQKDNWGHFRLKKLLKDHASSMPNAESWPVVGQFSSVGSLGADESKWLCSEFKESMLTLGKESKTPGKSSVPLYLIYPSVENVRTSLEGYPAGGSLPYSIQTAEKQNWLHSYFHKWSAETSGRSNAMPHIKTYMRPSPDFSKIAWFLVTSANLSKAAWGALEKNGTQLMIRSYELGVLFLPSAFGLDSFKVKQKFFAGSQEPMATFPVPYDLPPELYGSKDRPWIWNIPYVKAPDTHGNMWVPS
#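 AlphaScreen read-out: signal falls as enzyme removes the 3' tyrosine-FITC from a 5'-biotinylated DNA oligo (15 nM, 5 min, RT). Enzyme was E. coli-made recombinant Tdp1 at 1 nM, exposed to compound for 15 min beforehand; beads 10 ug/ml, 10 min.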
# Starred values were filed as active, the others as inactive; ? = inconclusive; . = no result shown; ! = a repeat was not active; [ ] = another dose, or the depositor's remark. Sampled rows, rich in hits. Any-hit rate of the full collection: about 18%. Unless noted, the call rests on the fitted dose curve; in most records, active means well fitted curve in the direction sought with a large enough effect; inconclusive means small, poorly fitted or top-dose-only effect, or another doubt; inactive means no such curve, though single readings can be large; an effect the other way counts as inactive or inconclusive. On the % scale 0 is the no-effect control and ±100 the full control effect.
SMILES,TDP1 cell noCPT,IL-1B inflam inh,CtBP-E1A inh,TDP1 cell CPT,Six1-Eya2 blk,TDP1 block
CC(=O)N[C@@H](CSC/C=C(\C)CC/C=C(\C)CCC=C(C)C)C(=O)O,.,.,.,.,.,6.1%
O=C(O)Cc1ccccc1Oc1ccc(Cl)cc1Cl,-11.4%,.,.,-5.9%,.,.
Cc1ccc2[nH]c(=O)c(CN(Cc3ccccc3)Cc3nnnn3Cc3ccco3)cc2c1,?,.,.,8.91µM*,.,2.3%
C(=C\c1cccs1)/c1ccccn1,0.5%,.,.,0.2%,.,.
O=C(COc1ccccc1[N+](=O)[O-])N1CCC(c2nc3ccccc3o2)CC1,18.4µM*,.,.,?,.,0.5%
COc1ccc(Nc2nc3cc(-c4ccsc4)sc3c(=O)n2C)cc1OC,?,13.6,-13.0,13µM*,-18.2,.
Cc1ccc(/C=C/C2=NN(C)C(=O)CC2)cc1,?,-18.0,11.0,-1.9%,1.9,2.7%
CCC(C)c1ccc(NC(=S)NC(C)C2CCCO2)cc1 (centres undefined),25.9µM*,15.7,.,-17.5%,-23.5,3.6%
Cc1ccc(N(C)C(=O)CCS(=O)(=O)c2cc3c(cc2Cl)NC(=O)CO3)cc1,-21.6%,-1.4,-7.9,-22.2%,2.0,5.2%
C/C(N)=C(/C#N)C(=O)COC(=O)CCSc1ccccc1Cl,?,23.1,4.3,-3.4%,0.4,5.6%
Cc1cc(Nc2cccc(Cl)c2)nc(-c2ccccc2O)n1,?,?,7.2,29.1µM*,11.1,.
CC(=O)Nc1cccc(-c2ccnc3c2CC(C)(C(=O)Nc2ccc4c(c2)OCO4)O3)c1 (centres undefined),0.651µM*,44.4,-6.6,0.651µM*,0.7,.
O=C(Nc1cccnc1)c1cc(-c2ccco2)on1,?,-11.6,-5.9,9.2µM*,-9.6,0.0%
COc1ccc(NC(=O)c2cc([N+](=O)[O-])ccc2NC(=O)CNCc2ccccn2)c(OC)c1,13µM*,-7.7,-16.6,?,?,7.8%
O=[N+]([O-])c1cccc(S(=O)(=O)NCC2CCCO2)c1 (centres undefined),7.4%,14.9,15.8,-12.9%,9.5,-2.7%
COC(=O)CSc1nnc(-c2ccccc2OC)o1,-0.9%,17.2,2.3,-16.6%,0.4,8.7%
O=C(Nc1cccc(C(=O)Nc2cccc(Br)c2)c1)c1ccccc1,?,-0.7,3.2,23.1µM*,-2.2,.
O=C(N/C(=C/C=C/c1ccccc1)C(=O)N1CCOCC1)c1ccccc1Br,-8.7%,-12.7,-14.9,-5.1%,1.1,8.4%
Cc1cc(CCNC=O)c(C)c2c1sc1ccccc12,-0.3%,?,3.0,1.8%,1.0,.
COCCNC(=O)CCCn1c(=O)c2cc(OC)c(OC)cc2n(CC(=O)Nc2ccc(C)c(F)c2)c1=O,-0.7%,-1.0,.,11.2%,1.8,-1.2%
O=C(CCCn1c(=S)[nH]c2ccccc2c1=O)N1CCN(c2cccc(Cl)c2)CC1,18.4µM*,20.9,3.7,16.4µM*,0.7,0.0%
Fc1ccc(NC(=S)NCc2ccc3c(c2)OCO3)cc1,?,-20.0,2.6,?,-1.9,-5.5%
C=CCNc1nc2ccccc2c(=O)[nH]1,20.6µM*,31.1,0.8,?,0.4,4.6%
COc1ccc2[nH]c3c4c(ccc3c2c1)C(=O)C=CC4=O,0.259µM*,-76.5*,-11.6,0.231µM*,-16.8,5.0%
Cc1cccc(-c2c3c(nc4c2c(=O)n(C)c(=O)n4C)-c2ccccc2C3O)c1 (centres undefined),4.61µM*,7.4,-16.5,5.8µM*,-20.8,.
SMILES,TDP1 cell noCPT,IL-1B inflam inh,CtBP-E1A inh,TDP1 cell CPT,Six1-Eya2 blk,TDP1 block
CC(=O)OCC1OC(C#Cc2ccc(C(C)(C)C)cc2)C=CC1OC(C)=O (centres undefined),.,.,.,.,.,-0.5%[21 µM]
CCCCOc1ncnc2c1[nH]c1ccc(F)cc12,8.2µM*,?,5.0,9.2µM*,0.4,0.0%
CCNC(=O)N(C)c1c(CC)nc2ccc(C(=O)N3CCN(C(C)=O)CC3)cn12,6.2%,28.2,1.2,-3.8%,-0.8,.
COc1ccc2nc(Sc3c([N+](=O)[O-])nc(C)n3Cc3ccccc3)[nH]c2c1,23.1µM*,-80.2*,-10.0,18.4µM*,4.6,1.9%
COc1c(O[C@@H]2O[C@H](CO)[C@@H](O)[C@H](O)[C@H]2O)cc2c(c1OC)-c1ccc(SC)c(=O)cc1[C@@H](NC(C)=O)CC2,-0.9%[21.1 µM],.,.,12.4%[21.1 µM],.,.
CC(=O)N1CCN(c2ccc(NC(=O)c3cc(Cl)ccc3Cl)cc2)CC1,-13.9%,-62.8*,1.7,-29.2%,2.0,.
CC(C(=O)N1CCCCC1)N(C)CC(=O)Nc1ccc(F)c(F)c1F (centres undefined),4.7%,1.5,1.7,-3.3%,0.5,.
Cc1ccc(C)c(NC(=O)c2cc3ccccc3o2)c1,-28.1%,9.2,.,-1.7%,13.9,.
Cc1cc(NC(=O)C2CCCC2)nc2c1c(=O)oc1ccccc12,18.4µM*,18.1,-6.1,?,-12.4,7.0%
CCOC(=O)c1oc2cccc(O)c2c1CN1CCOCC1,-27.9%,24.2,5.4,-23.3%,-1.7,0.0%
COc1cccc(OC)c1C(=O)N1CC(C)OC(C)C1 (centres undefined),0.5%,7.0,5.6,2.0%,-1.4,0.0%
CCOC(=O)N1CCN(Cc2ccc3c(c2)CN(C(=O)c2ccc4ncccc4c2)CCO3)CC1,23.1µM*,.,.,-11.0%[9.04 µM],.,.
Cc1cc(NS(=O)(=O)c2ccc(NC(=S)NC(=O)c3ccccc3)cc2)no1,-105.2%,59.9,-1.7,?,0.0,2.8%
CN(C)CCCNc1cc(C(C)(C)C)nc2c(-c3ccccc3)cnn12,16.4µM*,-98.0*,-17.7,?,0.2,6.8%
O=C(NCc1ccc(Cl)cc1)c1ccc(CSc2nc3ccncc3[nH]2)cc1,?,-74.1*,-1.7,?,-5.0,.
